Hits are enriched below; roughly 0.92% of the tested compounds scored in any of these assays.
APEX1 inh = APE1 (human) endonuclease inhibition | actives 0.35% (n = 350,000) | Potency, µM (titrated, usually from 65.8 µM), inactives show top-dose activity change, negative = inhibition, actives largely listed as inhibitors | P27695 | recombinant APE1, TAMRA/BHQ-2 abasic DNA cleavage fluorescence;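 also: plate controls were vehicle for no effect and reference inhibitor for full effect; nearly all actives have a fitted effect of over 55% in size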
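APE1 at 0.75 nM preincubated 15 min at room temperature with compound. Reaction then started with 50 nM double-stranded THF-abasic substrate labelled with TAMRA/BHQ-2, and 525/598 nm fluorescence read kinetically. Activity taken as third-minus-first read difference, normalized to DMSO and NSC13755 controls.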
FEN1 inh = inhibitors of human flap endonuclease 1; Potency, µM (doses to about 114 µM), for inactives: top-dose activity change, negative = inhibition, actives largely listed as inhibitors; Recombinant FEN1 flap cleavage, fluorescence, 15 min; actives 0.35% (n = 390,000); also: nearly all actives have a fitted effect of over 65% in size
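Compounds are tested as a concentration series against 10 nM FEN1; after a 15 min room-temperature preincubation, 50 nM substrate starts cleavage, with plate reads at 0 and 15 min. Normalized responses are fitted by a Hill equation.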
TDP1 inh = blocks human tyrosyl-DNA phosphodiesterase 1. Potency, µM (highest dose often 130 µM), inactives show at the highest dose activity change, negative = inhibition, hits mostly inhibitors. actives 0.28% (n = 350,000). AID 485290. recombinant TDP1, AlphaScreen DNA substrate cleavage; also: nearly all actives have a fitted effect of over 40% in size
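Recombinant human Tdp1 (E. coli-expressed, 1 nM final) preincubated with compounds 15 min at room temperature, then 5'-biotin/3'-phosphotyrosine-FITC DNA substrate (15 nM final) added for 5 min. AlphaScreen beads (10 ug/ml final) added 10 min; cleavage lowers signal.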
BLM inh = blocks DNA unwinding by human BLM helicase | P54132 | AID 2528 | actives 0.2% (n = 350,000) | Potency, µM (top dose mostly 56.1 µM), for inactives: top-dose activity change, negative = inhibition, most hits filed as inhibitors | recombinant BLM DNA unwinding, fluorescence dequenching;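 also: plate controls were vehicle for no effect and no enzyme for full effect; nearly all actives have a fitted effect of over 35% in size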
RECQ1 helicase = blocks DNA unwinding by human RECQ1; RECQ1 DNA unwinding, red fluorescence kinetic read; actives 0.54% (n = 240,000); Potency, µM (titrated, usually from 57.3 µM), for the others: top-dose activity, negative = inhibition, usual class: inhibitors;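 also: plate controls were vehicle for no effect and no enzyme for full effect; nearly all actives have a fitted effect of over 30% in size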
Target sequence (P46063 whole entry, looked up): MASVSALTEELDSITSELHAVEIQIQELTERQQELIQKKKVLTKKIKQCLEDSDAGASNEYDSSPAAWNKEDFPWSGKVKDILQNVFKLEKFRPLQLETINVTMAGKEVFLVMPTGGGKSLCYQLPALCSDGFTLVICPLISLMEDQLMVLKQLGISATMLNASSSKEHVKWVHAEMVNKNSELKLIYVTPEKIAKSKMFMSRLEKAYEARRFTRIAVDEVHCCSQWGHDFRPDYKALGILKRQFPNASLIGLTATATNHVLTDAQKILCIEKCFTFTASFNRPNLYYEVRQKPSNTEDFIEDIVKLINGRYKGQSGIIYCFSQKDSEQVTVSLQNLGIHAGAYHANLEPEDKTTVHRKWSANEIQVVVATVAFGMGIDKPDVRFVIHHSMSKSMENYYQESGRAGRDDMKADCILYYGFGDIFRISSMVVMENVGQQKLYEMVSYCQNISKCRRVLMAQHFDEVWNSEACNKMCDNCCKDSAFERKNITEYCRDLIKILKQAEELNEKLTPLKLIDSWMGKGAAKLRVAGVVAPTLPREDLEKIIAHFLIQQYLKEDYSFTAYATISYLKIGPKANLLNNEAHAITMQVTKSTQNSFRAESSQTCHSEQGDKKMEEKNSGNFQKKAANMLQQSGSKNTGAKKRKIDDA
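RECQ1T1 50 nM; forked duplex (20 bp + 30-nt ss tails) 200 nM, ATP 2 mM final; pH 8.0, 2 mM MgCl2, 2.5 ug/ml poly(dI-dC); 15 min compound preincubation; discontinuous kinetic read over 2 h at RT.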
Active calls of the source: *; i = inactive; u = inconclusive; x = no result shown; ! = not active in a repeat; [ ] = dose if it differs, or a comment. Calls follow the shape of the dose curve; as a rule, active = well fitted curve in the direction sought with a large enough effect; inconclusive = small, poorly fitted or top-dose-only effect, or another doubt; inactive = no such curve, though single readings can be large; an effect the other way counts as inactive or inconclusive. Unless noted, % is scaled to controls: 0 for no effect and ±100 for the full control effect; potency is read from the fitted curve at half-maximal effect.

SMILES	APEX1 inh	FEN1 inh	TDP1 inh	BLM inh	RECQ1 helicase
O=C(Nc1ccccc1)Nc1ncc([N+](=O)[O-])s1	-6%	9%	8%	-8%	-6%
COc1cccc(C(=O)Nc2cc(NC(=O)c3cccs3)ccc2C)c1	25%	-5%	6.3µM*	-8%	x
COc1cc2c(NC3CCN(C)CC3)nc(N3CCCCC3)nc2cc1OCCCN(C)C	x	25µM*	x	x	x
COc1ccc(C2c3c(ncn(CCCN4CCOCC4)c3=N)Oc3ccc4ccccc4c32)cc1OC (configuration not stated)	1%	u	7%	44%	-10%
Cn1c2cc(C#N)sc2c2cnn(Cc3ccccc3F)c(=O)c21	x	x	0%	x	x
C#CCOCCOCCOCCNc1nc(N2CCN(C(=O)CCCCCCCCCCNC(=O)Cn3cc(CCCCCN)nn3)CC2)nc(N2CCN(C(=O)CCCCCCCCCCNC(=O)[C@H]([C@@H](C)CC)n3cc(CCCCN=C(N)N)nn3)CC2)n1	u	20µM*	15%	x	x
COc1ccc(-c2nc3ccccc3c(=O)n2Cc2ccccc2)cc1OCc1ccc(NC(C)=O)cc1	x	x	3%	x	x
O=C(Nc1nc2c(F)cc(F)cc2s1)c1ccc2c(c1)OCCO2	4%	-4%	45µM*	-3%	x
CCCSc1nc(C)c(-c2csc(C(C#N)=C3CCCC3)n2)cc1C#N	u	-18%	-6%	-6%	7.9µM*
O=C(NNC(=O)c1cc2cc(Br)ccc2oc1=O)c1ccc(O)cc1O	u	-13%	25µM*	u	-8%
CC(C)S(=O)(=O)C1=NSC2=NC(=O)/C(=C\c3ccc(-c4ccccc4)o3)C(=N)N21	2%	u	6%	-16%	0%
O=C1C(Cl)=C(NCCN2CCOCC2)C(=O)c2ccccc21	-4%	-13%	x	-9%	x
O=C(COc1ccc2c3c(c(=O)oc2c1)CCC3)Nc1ccc(CCO)cc1	-6%	13%	40µM*	-11%	x
Cc1cc(C)cc(-n2cccc2/C=C2/C(=N)N3C(=NC2=O)SN=C3S(C)(=O)=O)c1	u	-6%	6%	32µM*	32µM*
Cc1cc(=O)oc2cc(OCC(=O)N/N=C/c3ccccc3[N+](=O)[O-])ccc12	-3%	u	56µM*	u	-2%
CC(=O)OC[C@]12CC[C@H]3[C@@](C)(CC[C@H]4C(C)(C)CCC[C@]34C)[C@@H]1C[C@H](C1=CC(=O)O[C@@H]1OC(C)=O)O2	13µM*	x	-11%	x	x
C=CCN(CC=C)S(=O)(=O)c1ncn[nH]1	-5%	8%	40µM*	-3%	-15%
CCOc1ccccc1Nc1cc(C)c2cccc(C)c2n1	33%	-21%	x	-12%	x
CC/C(=N\Nc1ccnc2cc(Cl)ccc12)c1ccc(O)cc1	-7%	-21%	x	-3%	x
CC(=O)Oc1ccc(C(=O)Nc2cccc(C(=O)NC(C)(C)C)c2)cc1	1%	-8%	-1%	1%	-6%
CS(=O)(=O)C1=NSC2=NC(=O)/C(=C\c3cccn3-c3ccccc3Cl)C(=N)N21	-8%	u	2%	-29%	25µM*
COc1ccc(/C=C/C(=O)c2c(OC)cc(O)cc2OC)cc1	-6%	x	17%	-12%	-13%
Cc1ccc(NC(=S)c2nc3ccccc3[nH]2)c(C)c1	12%	-9%	8%	0%	4.5µM*
CNc1c(NC(=O)C2CCC(C)CC2)c(=O)oc2ccccc12 (configuration not stated)	-10%	10%	79µM*	-5%	x
Cc1cc[n+](-c2[nH]c(=O)sc2/C=N/N=C(\[O-])c2ccncc2)cc1	7%	-27%	40µM*	-10%	x
SMILES	APEX1 inh	FEN1 inh	TDP1 inh	BLM inh	RECQ1 helicase
O=[N+]([O-])c1cccc2cn[nH]c12	-10%	u	6%	4%	1%
CC(C)(C)n1ncc2c(=O)n(Cc3cccc(-c4ccccc4)c3)cnc21	-4%	6%	x	x	x
Cc1c(C(=O)Nc2ccc(C(C)C)cc2)sc2nc[nH]c(=O)c12	x	-5%	8%	-2%	x
COc1ccc(C2=N[C@@H](C(C)C)CO2)cc1	2%[120 µM]	x	-1%[234 µM]	1%[120 µM]	-14%[126 µM]
COc1ccc(CN(Cc2ccccc2)C(=O)c2ccncc2)cc1COc1ccc(NC(C)=O)cc1	x	-21%	-2%	x	x
FC(F)(F)C1=Nc2cccc3cccc(c23)N1	-5%	50µM*	x	x	x
CCN(CC)c1ccc(/C=C/c2ccc3ccccc3n2)cc1	x	45µM*	x	x	x
[O-][n+]1onc2c1CCC(=N/O)/C2=N\Nc1ccccc1	u	x	6%	32µM*	u
O=[N+]([O-])O[C@@H]1CO[C@H]2[C@@H]1OC[C@@H]2O	-1%	x	x	x	x
CC(C)NCC(O)c1ccc(O)c(O)c1 (configuration not stated)	-4%	5%	-9%[56.1 µM]	-1%	-2%
CCn1c(SCC(=O)Nc2ccc3c(c2)c2ccccc2n3CC)nnc1-c1ccco1	-3%	50µM*	8%	1%	-13%
Cc1ccc2onc(CNC(=O)Nc3ccccc3C#N)c2c1	x	0%	0%	1%	x
Oc1ccc(Br)cc1C1C=C(c2ccc3c(c2)OCO3)NC(c2ccc(F)c(Br)c2)N1 (configuration not stated)	x	-7%	1%	x	x
Nc1ccc(S(=O)(=O)NCC(=O)OC2CCOC2=O)cc1[N+](=O)[O-] (configuration not stated)	u	8%	25µM*	x	x
O=C1C=C(Nc2cccc3cccnc23)c2ccccc2C1=O	1%	50µM*	10%	u	x
CCCCCCCCCCCCCCOc1ccc(C(=O)O)o1	25µM*	x	40µM*	-24%	-5%
COc1ccc(C2Nc3ccccc3C(=O)N2Cc2ccccc2)cc1COc1ccc(Cl)cc1 (configuration not stated)	x	x	-1%	x	x
CC(C)n1c(SCC(=O)Nc2nncs2)nnc1-c1ccco1	13µM*	u	11µM*	-20%	x
C#CCOCCOCCOCCNc1nc(N2CCN(C(=O)CCCCCCCCCCNC(=O)[C@H]([C@@H](C)CC)n3cc(CCCCN=C(N)N)nn3)CC2)nc(N2CCN(C(=O)CCCCCCCCCCNC(=O)[C@H](CCCCN)n3cc(C)nn3)CC2)n1	u	25µM*	15%	x	x
N#Cc1cccc(-c2ccc3ncnc(NCc4ccccc4)c3c2)c1	-1%	x	x	-23%	u
CC(C)(C)OC(=O)NCc1nnc(C(C(=O)OCc2ccccc2)c2ccccc2)s1 (configuration not stated)	x	x	0%	x	x
CN=c1scc(-c2ccccc2F)n1/N=C/c1ccc(O)c(O)c1O	10µM*	u	10%	u	7.9µM*
CC(=O)Nc1ccc(S(=O)(=O)NCCC(=O)OCC(=O)N2CCN(C(=O)c3ccco3)CC2)cc1	u	-2%	40µM*	-8%	x

Screens: PubChem BioAssay, National Center for Advancing Translational Sciences (NCATS)
